# HDAC3 inh: blocks human histone deacetylase 3; O15379; recombinant HDAC3, fluorogenic peptide/trypsin coupled, fluorescence; inhibition, % at 8.3 µM; hit rate 0.15% among 320,000; AID 2718; in the data active means inhibition above about 26%, passing the limit was not always enough
# Rce1 inhib: inhibitors of yeast Ras-converting enzyme | Q03530 | yeast membranes, quenched prenylated peptide cleavage fluorescence | calls only | hit rate 0.27% among 290,000;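 active means fall in fluorescence gain of 50% or more versus controls, with final raw signal at or below 3038400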;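 further: plate controls were neutral control wells for no effect and wells lacking membranes for full effect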
# ALR H2O2 inh: blocks human ALR sulfhydryl oxidase activity; purified ALR, DTT oxidation, H2O2 HRP-luminol luminescence; inhibition, % (test concentration not listed); hit rate 3.8% among 290,000; AID 485317;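 active means mean replicate inhibition above about 79%, with every replicate also reaching it, limit read from the data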
# Target sequence (P55789 whole entry, looked up): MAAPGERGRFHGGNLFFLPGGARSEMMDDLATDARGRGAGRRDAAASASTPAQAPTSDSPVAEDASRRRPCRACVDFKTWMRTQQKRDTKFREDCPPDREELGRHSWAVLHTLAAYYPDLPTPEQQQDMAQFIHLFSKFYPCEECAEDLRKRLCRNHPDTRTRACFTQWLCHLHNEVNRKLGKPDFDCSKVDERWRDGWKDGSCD
# GRK2 aptamer HTS: blocks RNA aptamer binding to human GRK2; bead flow cytometry, FAM-aptamer displacement from GRK2; inhibition of aptamer binding, % at 10 µM; hit rate 0.59% among 330,000;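 active means inhibition of aptamer binding above 40%, roughly 3 SD of noise, on plates passing a quality check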;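 further: median bead fluorescence of bound FAM aptamer so fluorescent compounds give negative values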
# Efflux pump mplx: antifungal efflux pump inhibition, Nile Red retention; hit rate 0.44% among 330,000; AID 485275; S. cerevisiae Candida pump triplex; inhibition, % at 10 µM;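 active means plate passing quality check with inhibition over a set limit, or well fluorescence over plate mean plus 4 SD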;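 further: Nile Red retained in pooled yeast measured as flow cytometry median fluorescence; 0% = buffer negative control and 100% = Enniatin B positive control; higher means more Nile Red kept so more efflux inhibition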
# Rtt109 Vps75: C. albicans Rtt109 histone acetyltransferase inhibition. Q5AAJ8. purified Rtt109/Vps75, ThioGlo CoA-SH fluorescence, 4 h. inhibition, % at 34.9 µM. hit rate 0.16% among 330,000. AID 540336;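 active means inhibition of at least 50% in every replicate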
# Target sequence (Q5AAJ8 whole entry, looked up): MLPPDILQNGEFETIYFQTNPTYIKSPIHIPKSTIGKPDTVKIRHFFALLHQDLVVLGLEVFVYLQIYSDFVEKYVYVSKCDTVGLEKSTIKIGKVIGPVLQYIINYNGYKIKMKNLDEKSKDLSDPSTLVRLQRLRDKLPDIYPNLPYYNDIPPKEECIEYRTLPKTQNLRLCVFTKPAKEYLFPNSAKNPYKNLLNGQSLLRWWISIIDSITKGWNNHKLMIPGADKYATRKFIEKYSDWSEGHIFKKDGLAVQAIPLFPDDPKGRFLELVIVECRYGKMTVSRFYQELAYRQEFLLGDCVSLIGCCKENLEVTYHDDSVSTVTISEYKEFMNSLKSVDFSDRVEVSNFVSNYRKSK
# Numbers without * were called inactive; i = inactive; ? = inconclusive; · = no result given; + = active, no number. Compounds with a hit are over-represented: about 4.5% of the library has one in this group of screens.
SMILES,HDAC3 inh,Rce1 inhib,ALR H2O2 inh,GRK2 aptamer HTS,Efflux pump mplx,Rtt109 Vps75
CCc1ccc(OCC(=O)Nc2ccc(S(=O)(=O)Nc3ccccn3)cc2)cc1,0.8,i,-10.9,0.0,0.0,3.2
COc1cc(CNc2ccc(N3CCCCC3)cc2)ccc1OCC(=O)NC(C)(C)C,4.8,i,99.0*,0.0,0.0,0.3
CC(=O)N1CCN(c2ncnc3ccccc23)CC1,-4.8,i,1.1,1.0,0.1,57.6*
COc1cc(/C=N/NC(=O)CCn2c3ccccc3c3ccccc32)ccc1O,-1.1,i,70.3,3.0,0.0,12.3
COC(=O)C1=C(C)NC2=C(C(=O)CCC2)C1c1ccc(-c2ccsc2C(=O)OC)o1 (stereo not drawn),32.5*,i,-17.6,1.0,0.0,?
Cc1nnc(Nc2ccc3c(c2)OCO3)c2ccccc12,1.1,i,88.2*,2.0,0.0,5.3
COc1ccc(C(=O)O/N=C(/c2ccccc2)c2ccncc2)cc1,44.4*,i,-1.6,2.0,0.0,4.1
O=C(c1cc(C2CC2)on1)N1CCN(c2ccccc2)CC1,1.6,i,85.8*,0.0,-0.1,1.1
CCN(CC)CCCN(Cc1cc2cc3c(cc2[nH]c1=O)OCO3)C(=S)NCCCN(C)C,-0.1,+,-0.4,0.0,-0.1,-0.8
CC(=O)c1cccc(NC(=O)CSc2nc3ccccc3c(=O)n2CCCN2CCOCC2)c1,3.5,·,14.1,5.0,-0.1,-0.1
CSCCC(NC(=O)COc1ccccc1)C(=O)N1CCOCC1 (stereo not drawn),1.1,·,-23.8,3.0,0.0,-10.1
O=C1CC[C@@H]2C[C@@]3(C[C@@H]4CCN1[C@H]24)Nc1cc([N+](=O)[O-])ccc1NC3=NCc1ccccc1,·,·,·,·,·,-4.6
COc1cc(/C=N/NC(=O)C2(O)c3ccccc3-c3ccccc32)ccc1O,4.8,i,99.4*,0.0,0.1,7.3
CN1CCN(c2nc3c(c(=O)[nH]c(=O)n3C)n2Cc2ccc(Cl)cc2)CC1,-7.0,i,3.5,0.0,-0.1,66.6*
Oc1ccc(/C=N/NC(=S)Nc2cccnc2)cc1O,10.8,i,98.9*,2.0,0.3,0.6
Cc1ccc(C(=O)CC(C(=O)O)c2cn(CCC#N)c3ccccc23)cc1 (stereo not drawn),4.2,·,95.7*,2.0,0.1,-2.1
CCCCSc1nc2ccc(Nc3nc(N4CCOCC4)nc(N4CCOCC4)n3)cc2s1,-1.9,i,89.9*,1.0,0.2,-5.4
CC1(C)CC(=O)C=C(NNC(=O)c2ccccc2)C1,-7.1,i,21.9,1.0,0.0,4.6
COC(=O)c1cc(S(=O)(=O)N2CCCC2=O)c(Cl)cc1Cl,-1.6,i,5.2,6.0,0.0,-6.6
O=C(NN=Cc1ccccc1)C(Oc1ccccc1)c1ccccc1 (stereo not drawn),·,·,·,·,·,-0.7
CCCCN(CC)CCNC(=O)c1cc2c(-c3ccccc3F)nn(C)c2s1,-28.6,i,-6.9,0.0,-0.2,11.3
CNC(=O)NC(=O)COC(=O)CCCSc1nc2ccccc2s1,1.7,i,·,2.0,0.0,0.8
C(=N\Nc1nc2ccccc2[nH]1)/c1cccs1,4.2,i,98.7*,0.0,-0.2,7.1
Cc1ccc(Nc2nnns2)cc1C,-3.2,i,87.2*,0.0,0.1,0.5
CC1Oc2cc3oc4c(O)c(O)ccc4c(=O)c3c(O)c2C1(C)C (stereo not drawn),9.5,·,98.1*,0.0,0.0,8.2
SMILES,HDAC3 inh,Rce1 inhib,ALR H2O2 inh,GRK2 aptamer HTS,Efflux pump mplx,Rtt109 Vps75
Cc1cccc(C)c1NC(=O)CN(C)C(=O)C1CC(=O)N(c2cccc3ccccc23)C1 (stereo not drawn),·,·,·,0.0,0.3,-6.8
CN(C)c1ccc(N/C(=N\S(=O)(=O)c2cccs2)c2ccccc2)cc1,1.9,i,98.8*,0.0,0.1,-7.1
O=C(c1ccc2c(c1)N(Cc1ccccc1)CCS2)N1CCOCC1,-1.7,i,99.1*,0.0,0.1,-2.5
O=C(COC(=O)c1ccc(F)c([N+](=O)[O-])c1)NC(=O)NCc1ccccc1,2.9,·,·,0.0,-0.1,6.7
CC(=O)Nc1ccc(NC(=O)CSc2nnc(C)c(=O)[nH]2)cc1,-1.3,i,98.3*,7.0,0.1,-3.5
Oc1c(C2=NCCNC(C(F)(F)F)=C2)ccc2ccccc12,·,i,·,·,·,13.3
CCOC(=O)/C(=N/Nc1ccccc1)N1CCCc2ccccc21,7.1,i,93.5*,0.0,-0.1,3.2
CN(NS(=O)(=O)c1ccccc1)C(=O)c1ccccc1,·,·,·,·,·,0.9
CC(=O)/C=N/Nc1ccccc1,-2.1,i,-6.4,0.0,-0.2,4.3
NS(=O)(=O)c1ccc(N=Nc2c[nH]c(=O)c(O)c2)cc1,·,i,89.5*,7.0,0.8,5.4
Cn1nc(-c2ccc(Cl)cc2)c2cc(C(=O)NCC3CCCO3)sc21 (stereo not drawn),-15.1,i,92.6*,0.0,0.3,-11.9
O=[N+]([O-])c1ccc(Cl)c(/C=N/n2c(COc3ccccc3)n[nH]c2=S)c1,-2.3,i,95.8*,0.0,0.3,4.9
CCCC(=O)n1nc(-c2ccc(OC)cc2)nc1N,7.8,i,·,0.0,0.0,-6.0
CN(CCO)c1ccc(C(C(=O)c2ccccc2)c2ccc(N(C)CCO)cc2)cc1,3.5,i,90.7*,0.0,0.1,-2.0
COc1ccc(N2CCN(CC(O)COc3c(OC)cccc3OC)CC2)cc1 (stereo not drawn),-5.3,i,42.6,0.0,0.1,-3.8
Cc1cc(C)nc(Nc2ccc(C(=O)O)cc2)n1,2.0,i,-7.2,0.0,0.0,-10.6
CN(C)c1ccc(N=Nc2ccc(S(=O)(=O)O)cc2)c2ccccc12,12.6,·,98.8*,24.0,0.2,39.5
CCOc1c(OC(C)=O)ccc(/C=C2\N=C(SCC)SC2=O)c1[N+](=O)[O-],12.6,i,68.1,100.0*,0.0,11.7
